# IMPase Li cell = qHTS Assay for Identifying the Cell-Membrane Permeable IMPase Inhibitors: Potentiation with Lithium; CHO-M1 cells, IP1 TR-FRET (IP-One), carbachol + lithium; Potency, µM (series often up to 59.4 µM), actives largely listed as inhibitors; 0.35% of 210,000 active; active means well fitted curve in the direction sought with a large enough effect; inconclusive means small, poorly fitted or top-dose-only effect, or another doubt; inactive means no such curve, though single readings can be large; an effect the other way counts as inactive or inconclusive;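 further: IP1 builds up when IMPase is blocked and the TR-FRET signal falls; nearly all actives have a fitted effect of over 50% in size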
#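 CHO cells stably expressing M1 receptor (2000/well, cultured 16–30 h) treated 30 min at 37C with compound plus low lithium. Cytosolic IP1 by TR-FRET (665/620 ratio and 620 channel) after 10 min lysis; AC50 by Hill fit.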
# LMNA splice mod = qHTS Assay for Modulators of Lamin A Splicing; HeLa LMNA splicing GFP/RFP minigene ratio, 48 h; 0.01% of 200,000 active; Potency, µM (series often up to 46.1 µM), most hits filed as inhibitors; active means well fitted inhibition curve with a large enough effect in the signal ratio, with a control signal flat, not every such curve was filed as active; inconclusive means small, poorly fitted or top-dose-only effect, or effect the other way, or a change in a side signal; the % refers to the signal ratio
#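 S3 HeLa cells stably expressing lamin A-EGFP splicing minigene plus DsRed2, 600 cells/well, 48 h compound exposure at 37C. Laser-scanning cytometry; analysed as GFP (500-530 nm)/RFP (575-640 nm) total intensity ratio; 0.5% DMSO vehicle.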
# HPGD inh = qHTS Assay for Inhibitors of HPGD (15-Hydroxyprostaglandin Dehydrogenase) | 4.3% of 150,000 active | purified HPGD, NADH fluorescence kinetic, PGE2 substrate | Potency, µM, actives largely listed as inhibitors | 15-hydroxyprostaglandin dehydrogenase [NAD(+)] (Homo sapiens), P15428 | AID 894, 2007
#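 20 nM HPGD preincubated 15 min at room temperature with compound in 50 mM Tris-HCl pH 8, 0.01% Tween 20. Started with 1 mM NAD+ and 30 uM prostaglandin E2; NADH fluorescence (360/450 nm) read 5 times over 30-s intervals, last minus first.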
# ALDH1A1 inh = qHTS Assay for Inhibitors of Aldehyde Dehydrogenase 1 (ALDH1A1). Aldehyde dehydrogenase 1A1 (Homo sapiens), P00352. Potency, µM (series often up to 75.3 µM), usual class: inhibitors. 7.3% of 220,000 active. Purified ALDH1A1, NADH fluorescence, propionaldehyde substrate
# Target sequence (P00352 whole entry, looked up): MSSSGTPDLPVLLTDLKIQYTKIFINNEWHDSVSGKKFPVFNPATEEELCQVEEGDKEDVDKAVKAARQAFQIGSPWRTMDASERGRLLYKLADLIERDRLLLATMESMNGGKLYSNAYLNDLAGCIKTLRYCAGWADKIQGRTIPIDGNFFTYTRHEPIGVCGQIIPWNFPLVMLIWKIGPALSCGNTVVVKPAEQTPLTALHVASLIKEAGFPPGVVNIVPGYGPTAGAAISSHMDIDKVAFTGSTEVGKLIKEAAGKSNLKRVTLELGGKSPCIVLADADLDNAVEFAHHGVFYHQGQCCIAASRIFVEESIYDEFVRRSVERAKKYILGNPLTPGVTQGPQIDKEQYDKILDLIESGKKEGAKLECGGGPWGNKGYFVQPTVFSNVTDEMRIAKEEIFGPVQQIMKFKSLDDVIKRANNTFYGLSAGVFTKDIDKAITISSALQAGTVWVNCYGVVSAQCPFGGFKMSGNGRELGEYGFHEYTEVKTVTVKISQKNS
# Luc counter = Counterscreen for Luciferase (Kinase-Glo TM) Inhibition; Luciferin 4-monooxygenase (Photuris pensylvanica), Q27757; Kinase-Glo luciferase, ATP luminescence, 8 min; Potency, µM (titrated, usually from 38.3 µM), most hits filed as inhibitors; 0.28% of 200,000 active; AID 1379, 2008; active means well fitted curve in the direction sought with a large enough effect; inconclusive means small, poorly fitted or top-dose-only effect, or another doubt; inactive means no such curve, though single readings can be large; an effect the other way counts as inactive or inconclusive; further: nearly all actives have a fitted effect of over 60% in size
#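 Substrate mix (final 50 mM imidazole pH 7.2, 50 mM KCl, 7 mM MgCl2, 10 uM ATP, 0.01% Tween 20, 0.05% BSA) plus pin-tool compound, then Kinase-Glo detection mix; 8 min ambient, luminescence read.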
# A number is an active result; n = inactive; u = inconclusive; x = not tested or not shown; [ ] = another dose, or the depositor's remark. Only some compounds are listed: those with a hit (about 9% of all), similar ones and a draw of the others. Unless noted, the call rests on the fitted dose curve; in most records, active means well fitted inhibition curve with a large enough effect (not every such curve was filed as active); inconclusive means small, poorly fitted or top-dose-only effect, or another doubt; inactive means no such curve, though single readings can be large or run the other way.
SMILES,IMPase Li cell,LMNA splice mod,HPGD inh,ALDH1A1 inh,Luc counter
COc1ccccc1C(=O)N1CCN(Cc2ccc3c(c2)OCO3)CC1,n,u,n,n,n
O=C(O)c1ccc(NC(CSCc2ccc(F)cc2)C(=O)O)c([N+](=O)[O-])c1 (stereo not drawn),n,n,n,22.4µM,n
COc1ccc2c(CC(=O)NCc3ccc4c(c3)OCO4)coc2c1,n,n,n,8.9µM,n
CCCCCCOc1ccc(N2C(=O)CC(N3CCC(C(=O)OCC)CC3)C2=O)cc1 (stereo not drawn),n,n,n,u,n
O=C(c1nc2ccccn2c1CN1CCC(Cc2ccccc2)CC1)N1CCCC1,n,x,x,11µM,n
Cc1c(Br)c([N+](=O)[O-])nn1CC(=O)Nc1sc2c(c1C(=O)OC(C)C)CCCC2,n,n,n,n,n
Fc1ccc(/C=N/n2c(-c3cccs3)n[nH]c2=S)cc1,n,n,4µM,14µM,n
CCC(CC)N=C1NS(=O)(=O)c2cc([N+](=O)[O-])ccc21,n,x,x,n,n
O=C(Cn1cnc2c(nnn2Cc2ccccc2F)c1=O)NCc1ccco1,n,n,32µM,n,n
Oc1c(N=NC(=S)Nc2ccccc2F)c2ccccc2n1Cc1ccccc1F,n,x,x,20µM,x
O=C1N=C(N2CCOCC2)S/C1=C/c1ccc(-c2ccccc2Cl)o1,n,n,n,n,n
NS(=O)(=O)c1ccc(O)c(NC(=O)c2ccc([N+](=O)[O-])cc2)c1,n,x,x,n,n
COc1ccc2sc3ccccc3c(=O)c2c1OC,n,n,6.3µM,n,n
O=C(OCc1nnc(-c2ccccc2)o1)c1cc([N+](=O)[O-])ccc1Cl,n,u,x,n,n
Clc1ccc(OCCCCSc2ncccn2)cc1,n,n,n,n,n
Cc1nc(-c2ccc(S(=O)(=O)Nc3ccc(Cl)c(C(F)(F)F)c3)cc2)co1,x,n,x,x,x
COc1ccc(C(NC(=O)/C=C/c2ccco2)c2ccc(OC)c(OC)c2)cc1 (stereo not drawn),n,u,u,20µM,n
CCCn1c(SCC(=O)Nc2ccccc2-c2ccccc2)nnc1-c1ccoc1C,n,u,n,31.6µM,n
Cc1cccc(N(Cc2cc3ccccc3[nH]c2=O)S(C)(=O)=O)c1,n,x,x,23.8µM,x
Cc1cc(O)ccc1N/C=C/c1onc(C)c1[N+](=O)[O-],n,x,x,n,n
CCOC(=O)Nc1cccc(C(=O)O)c1,n,n,n,n,n
Cc1ccc(S(=O)(=O)N(c2nc(N(C)C)nc(N(C)C)n2)n2cnnc2)cc1,n,n,n,5.01µM,n
O=S(=O)(Nc1ccncc1Cl)c1ccc2ccccc2c1,n,x,x,n,n
Cc1[nH]nc(SCC(=O)N2CCCCCC2)c1[N+](=O)[O-],n,n,x,u,n
O=C(CSCc1ccco1)NC1CCCC1,n,n,28µM,u,n
SMILES,IMPase Li cell,LMNA splice mod,HPGD inh,ALDH1A1 inh,Luc counter
O=C1Nc2ccc(Br)cc2C1=Nc1ccc(-c2nnc3n2CCCCC3)cc1,n,n,4µM,n,n
NC(=O)c1cc[n+](CC2=C(C(=O)O)N3C(=O)[C@@H](NC(=O)[C@@H](c4ccccc4)S(=O)(=O)[O-])[C@H]3SC2)cc1,n,n,n,n,n
COc1cc(NC(=S)NC(=O)c2cc(C)cc(C)c2)ccc1NC(=O)c1cccs1,n,n,n,14.1µM,n
CC(=O)N1CCCc2cc(S(=O)(=O)N3CCCC(C(=O)Nc4cc(Cl)ccc4C)C3)ccc21 (stereo not drawn),x,n,x,x,x
CC(C)C(NC=C1C(=O)OC(C)(C)OC1=O)C(=O)O (stereo not drawn),n,n,n,8.9µM,n
COc1ccc(-c2csc(NC(=O)CN3C(=O)CCC3=O)n2)cc1,n,x,x,n,n
CCCC(=O)Nc1ccc2nc(SCC(=O)Nc3nccs3)sc2c1,n,n,n,n,n
COc1ccc(NC(=O)c2nn(C)c3c2CS(=O)(=O)c2ccccc2-3)cc1Cl,x,n,x,x,x

# Source: PubChem BioAssay
